“And” between values parts separate entries of the source, which are not always exact repeats. Equal values may be shown once. Over roughly 2,900 compounds, “NF-kB SEAP reporter activity, fold change vs agonist alone” has its median near 0.99; the highest 2% begin near 2.6. This is one part of a sample in which the highest values are shown more often than they occur.

In experiment [1] the test system is RAW-Dual. Description: NF-kB SEAP reporter activity, fold change vs agonist alone; higher = enhanced NF-kB activity. As to conditions: cytotoxicity flag (confluency mask): not cytotoxic. In a few lines: (§1)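 RAW-Dual macrophages (50,000 cells/well in DMEM, 384-well plates) received 50 nL of library stock by pin tool, then a PRR agonist 1 h later, and were kept at 37 °C, 5% CO2. After 20 hours, supernatant was read for IRF by QuantiLuc luminescence and for NF-κB by QuantiBlue absorbance at 620 nm. Reporter activity is fold change over agonist-alone wells. Cytotoxic wells had IncuCyte confluency below 70% of agonist controls in both mask sets.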

In experiment [2] the test system is RAW-Dual. Description: NF-kB SEAP reporter activity, fold change vs agonist alone; cytotoxicity flag (confluency mask): not cytotoxic; higher = enhanced NF-kB activity. In a few lines: as §1
The mark [3] stands for this setting: library stock concentration (final ~1000-fold dilution): 10 mM, agonist: Imiquimod (TLR7) […].
[4] abbreviates: library stock concentration (final ~1000-fold dilution): 10 mM, agonist: MPLA (TLR4) […].
[5] abbreviates: agonist: ODN 1826 (TLR9) 0.5 ug/mL.
[6] abbreviates: agonist: Pam2CSK4 (TLR2/6) 0.1 ug/mL.
[7] abbreviates: agonist: Pam3CSK4 (TLR2/1) 0.1 ug/mL.

`CC(C)(C)C(=O)Oc1ccc(S(=O)(=O)Nc2ccccc2C(=O)NCC(=O)O)cc1`: the “NF-kB SEAP reporter activity” value in experiment [1] (setting [3]) was found to be 0.966.
In the case of `O=C(O)CSc1cc(NS(=O)(=O)c2ccc(Br)cc2)c2ccccc2c1O`, the “NF-kB SEAP reporter activity” value in experiment [1] (setting [3]) is 1.12; in experiment [1] (setting [4]) it was 2.21.
Consider `O=C(O)CSc1nnc(Br)n1-c1ccc(C2CC2)c2ccccc12`, for which the “NF-kB SEAP reporter activity” value in experiment [1] (setting [4]) worked out at 0.983.
Regarding `O=C(O)CSc1nnc(Br)n1-c1ccc(C2CC2)c2ccccc12` (library stock concentration (final ~1000-fold dilution): 10 mM), the “NF-kB SEAP reporter activity” value worked out at 1.32 in experiment [2] (agonist: LPS (TLR4) 0.1 ug/mL), 1.01 in experiment [2] (setting [5]), 1.24 in experiment [2] (setting [6]) and 1.18 in experiment [2] (setting [7]).
Turning to `O=C(O)CSc1cc(NS(=O)(=O)c2ccc(Br)cc2)c2ccccc2c1O` (library stock concentration (final ~1000-fold dilution): 10 mM), the “NF-kB SEAP reporter activity” value turned out to be 3.16 in experiment [2] (agonist: LPS (TLR4) 0.1 ug/mL), 1.31 in experiment [2] (setting [5]), 1.24 in experiment [2] (setting [6]) and 2.31 in experiment [2] (setting [7]).
Take `CC(C)(C)C(=O)Oc1ccc(S(=O)(=O)Nc2ccccc2C(=O)NCC(=O)O)cc1` (library stock concentration (final ~1000-fold dilution): 10 mM): the “NF-kB SEAP reporter activity” value in experiment [2] (agonist: LPS (TLR4) 0.1 ug/mL) was 1.36 and 1.08; in experiment [2] (setting [5]), 0.906 and 0.939; in experiment [2] (setting [6]), 1.39 and 1; in experiment [2] (setting [7]), 0.652 and 1.02.
`CSCCNc1nc(SCCC(F)(F)F)nc2c1ncn2C1OC(COP(=O)(O)OP(=O)(O)C(Cl)(Cl)P(=O)(O)O)C(O)C1O` (stereo not given): the “NF-kB SEAP reporter activity” value in experiment [1] (library stock concentration (final ~1000-fold dilution): 10 mM water, agonist: Imiquimod (TLR7) […]) stood at 0.972; in experiment [1] (library stock concentration (final ~1000-fold dilution): 10 mM water, agonist: MPLA (TLR4) […]), 1.04.
With `CSCCNc1nc(SCCC(F)(F)F)nc2c1ncn2C1OC(COP(=O)(O)OP(=O)(O)C(Cl)(Cl)P(=O)(O)O)C(O)C1O` (stereo not given) (library stock concentration (final ~1000-fold dilution): 10 mM water), the “NF-kB SEAP reporter activity” value in experiment [2] (agonist: LPS (TLR4) 0.1 ug/mL) is 1.15; in experiment [2] (setting [5]) it was 1.26; in experiment [2] (setting [6]) it was 1.18; in experiment [2] (setting [7]), 0.935.
Take `CCC1OC(=O)C(C)C(OC2CC(C)(OC)C(O)C(C)O2)C(C)C(OC2OC(C)CC(N(C)C)C2O)C(C)(O)CC(C)C(=O)C(C)C(O)C1(C)O.N#CS` (stereo not given): the “NF-kB SEAP reporter activity” value in experiment [1] (setting [4]) came out at 1.07.
Take `CCC1OC(=O)C(C)C(OC2CC(C)(OC)C(O)C(C)O2)C(C)C(OC2OC(C)CC(N(C)C)C2O)C(C)(O)CC(C)C(=O)C(C)C(O)C1(C)O.N#CS` (stereo not given) (library stock concentration (final ~1000-fold dilution): 10 mM): the “NF-kB SEAP reporter activity” value stood at 1.06 in experiment [2] (agonist: LPS (TLR4) 0.1 ug/mL), 0.88 in experiment [2] (setting [5]), 1.07 in experiment [2] (setting [6]) and 1.08 in experiment [2] (setting [7]).
As for `COc1cc(CCC(O)CC(O)CCc2ccc(O)c(OC)c2)ccc1O` (stereo not given), the “NF-kB SEAP reporter activity” value in experiment [1] (setting [3]) is 1.04; in experiment [1] (setting [4]), 1.05.
Consider `COc1cc(CCC(O)CC(O)CCc2ccc(O)c(OC)c2)ccc1O` (stereo not given) (library stock concentration (final ~1000-fold dilution): 10 mM), for which the “NF-kB SEAP reporter activity” value in experiment [2] (agonist: LPS (TLR4) 0.1 ug/mL) worked out at 1.41; in experiment [2] (setting [5]), 1.15; in experiment [2] (setting [6]), 1.08; in experiment [2] (setting [7]), 1.06.
Turning to `COC1=CC(c2cc3ccccc3[nH]2)=N/C1=C\c1[nH]c(C)cc1C.CS(=O)(=O)O`, the “NF-kB SEAP reporter activity” value in experiment [1] (setting [3]) came out at 1.4; in experiment [1] (setting [4]), 2.78.
For the compound `COC1=CC(c2cc3ccccc3[nH]2)=N/C1=C\c1[nH]c(C)cc1C.CS(=O)(=O)O` (library stock concentration (final ~1000-fold dilution): 10 mM), the “NF-kB SEAP reporter activity” value in experiment [2] (agonist: LPS (TLR4) 0.1 ug/mL) came out at 8.62; in experiment [2] (setting [5]) it was 1.9; in experiment [2] (setting [6]), 2.55; in experiment [2] (setting [7]), 3.87.
Consider `CCOC(=O)COc1ccc(/C=C2\SC(=S)NC2=O)cc1OC`, for which the “NF-kB SEAP reporter activity” value is 0.985 in experiment [1] (setting [3]) and 1.1 in experiment [1] (setting [4]).
Regarding `CCOC(=O)COc1ccc(/C=C2\SC(=S)NC2=O)cc1OC` (library stock concentration (final ~1000-fold dilution): 10 mM), the “NF-kB SEAP reporter activity” value is 1.04 in experiment [2] (agonist: LPS (TLR4) 0.1 ug/mL), 0.889 in experiment [2] (setting [5]), 0.889 in experiment [2] (setting [6]) and 1.1 in experiment [2] (setting [7]).
With `CCOC(=O)C1=CCCCC1S(=O)(=O)Nc1ccc(F)cc1Cl` (stereo not given), the “NF-kB SEAP reporter activity” value in experiment [1] (library stock concentration (final ~1000-fold dilution): .1 mM, agonist: Imiquimod (TLR7) […]) was found to be 1.2; in experiment [1] (library stock concentration (final ~1000-fold dilution): .1 mM, agonist: MPLA (TLR4) […]), 0.252.
Regarding `CCOC(=O)C1=CCCCC1S(=O)(=O)Nc1ccc(F)cc1Cl` (stereo not given) (library stock concentration (final ~1000-fold dilution): .1 mM), the “NF-kB SEAP reporter activity” value in experiment [2] (agonist: LPS (TLR4) 0.1 ug/mL) came to 0.288; in experiment [2] (setting [5]), 1.09; in experiment [2] (setting [6]), 1.36; in experiment [2] (setting [7]), 1.39.
On the same counts, the results for `CS(=O)(=O)O.CS(=O)(=O)O.N=C(N)Nc1ccc(C(=O)Oc2ccc3cc(C(=N)N)ccc3c2)cc1` (library stock concentration (final ~1000-fold dilution): 10 mM) are 1.08, 1.05, 1.02 and 0.924.
Take `N=C(N)c1ccc(OCCCCCOc2ccc(C(=N)N)cc2)cc1.O=S(=O)(O)CCO.O=S(=O)(O)CCO`: the “NF-kB SEAP reporter activity” value in experiment [1] (setting [3]) stood at 1.39; in experiment [1] (setting [4]), 1.89.
Take `N=C(N)c1ccc(OCCCCCOc2ccc(C(=N)N)cc2)cc1.O=S(=O)(O)CCO.O=S(=O)(O)CCO` (library stock concentration (final ~1000-fold dilution): 10 mM): the “NF-kB SEAP reporter activity” value in experiment [2] (agonist: LPS (TLR4) 0.1 ug/mL) is 3.88; in experiment [2] (setting [5]), 1.22; in experiment [2] (setting [6]), 0.758; in experiment [2] (setting [7]), 1.06.
For `NC(=O)c1ccc(OCCCN2CC3CCCC3C2)cc1` (stereo not given) (library stock concentration (final ~1000-fold dilution): 10 mM), the “NF-kB SEAP reporter activity” value came out at 0.976 in experiment [2] (agonist: LPS (TLR4) 0.1 ug/mL), 0.696 in experiment [2] (setting [5]), 0.926 in experiment [2] (setting [6]) and 1.14 in experiment [2] (setting [7]).
Consider `NC(=O)c1ccc(OCCCN2CC3CCCC3C2)cc1` (stereo not given), for which the “NF-kB SEAP reporter activity” value was found to be 0.844 in experiment [1] (setting [3]) and 1.05 in experiment [1] (setting [4]).
Regarding `CS(=O)(=O)O.CS(=O)(=O)O.N=C(N)Nc1ccc(C(=O)Oc2ccc3cc(C(=N)N)ccc3c2)cc1`, the entries for the “NF-kB SEAP reporter activity” value in experiment [1] (setting [3]) and in experiment [1] (setting [4]) were 1.01 and 1.02, respectively.
Consider `COCCc1ccc(OCC(O)CNC(C)C)cc1.COCCc1ccc(OCC(O)CNC(C)C)cc1.O=C(O)CCC(=O)O` (stereo not given) (library stock concentration (final ~1000-fold dilution): 10 mM), for which the “NF-kB SEAP reporter activity” value in experiment [2] (agonist: LPS (TLR4) 0.1 ug/mL) came out at 1.32; in experiment [2] (setting [5]) it was 0.801; in experiment [2] (setting [6]), 0.839; in experiment [2] (setting [7]), 0.868.
As to `COCCc1ccc(OCC(O)CNC(C)C)cc1.COCCc1ccc(OCC(O)CNC(C)C)cc1.O=C(O)CCC(=O)O` (stereo not given), in experiment [1] (setting [4]), the “NF-kB SEAP reporter activity” value was determined as 1.03.
Take `NC1(C(=O)NC(CCO)c2ccc(Cl)cc2)CCN(c2ncnc3[nH]ccc23)CC1` (stereo not given): the “NF-kB SEAP reporter activity” value worked out at 0.829 in experiment [1] (setting [3]) and 0.793 in experiment [1] (setting [4]).
Take `NC1(C(=O)NC(CCO)c2ccc(Cl)cc2)CCN(c2ncnc3[nH]ccc23)CC1` (stereo not given) (library stock concentration (final ~1000-fold dilution): 10 mM): the “NF-kB SEAP reporter activity” value amounted to 0.9 in experiment [2] (agonist: LPS (TLR4) 0.1 ug/mL), 1.06 in experiment [2] (setting [5]), 0.974 in experiment [2] (setting [6]) and 0.723 in experiment [2] (setting [7]).

Source of the values: the supplement of paper PMC10037445.
